From PubChem BioAssay (NCI)
The panel holds about 83,000 compounds, 20% with a hit somewhere; the sample as a whole holds those more often.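 A percent growth of 40 corresponds to 60% growth inhibition; 0 means no net growth; -100 means all cells died. Active threshold: below 10.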 The source made the active and inactive calls.

Legend:
Assay in all cases: NCI-60 one-dose screen, 48 h (100 = growth as untreated, 0 = no growth, -100 = all killed)
Conditions in all cases: 10 µM unless noted
NCI-H23 lung = test system: NCI-H23 lung
NCI-H226 lung = test system: NCI-H226 lung
NCI-H322M lung = test system: NCI-H322M lung
HOP-62 NSCLC = test system: HOP-62 NSCLC
NCI-H460 lung = test system: NCI-H460 lung
HOP-92 NSCLC = test system: HOP-92 NSCLC
NCI-H522 lung = test system: NCI-H522 lung
A549/ATCC NSCLC = test system: A549/ATCC NSCLC
786-0 renal = test system: 786-0 renal
COLO 205 colon = test system: COLO 205 colon
DU-145 prostate = test system: DU-145 prostate
K-562 leukemia = test system: K-562 leukemia
MALME-3M melanoma = test system: MALME-3M melanoma
MDA-MB-231 breast = test system: MDA-MB-231 breast
RXF 393 renal = test system: RXF 393 renal
SF-268 CNS = test system: SF-268 CNS
SF-295 CNS = test system: SF-295 CNS
SF-539 CNS = test system: SF-539 CNS
UACC-257 melanoma = test system: UACC-257 melanoma
M14 melanoma = test system: M14 melanoma

Measured: growth

COCC(=O)Oc1cc(-c2ccc(C)cc2C)c(OC(=O)COC)c(-c2ccc(C)cc2C)c1
active: DU-145 prostate -16.9%
inactive: NCI-H23 lung 68.8% | NCI-H226 lung 59.8% | NCI-H322M lung 79% | HOP-62 NSCLC 61.5% | NCI-H460 lung 17.4% | HOP-92 NSCLC 66.7% | NCI-H522 lung 30.9% | A549/ATCC NSCLC 43.7% | 786-0 renal 69.6% | COLO 205 colon 48.4% | K-562 leukemia 40.8% | MALME-3M melanoma 85.3% | MDA-MB-231 breast 49.7% | RXF 393 renal 73.5% | SF-268 CNS 44.5% | SF-295 CNS 57.5% | SF-539 CNS 45.7% | UACC-257 melanoma 71.2% | M14 melanoma 65.1%

Cc1cc2oc(/C=C/c3ccccc3)cc(=O)c2c(C)c1Cl
inactive: NCI-H23 lung 88.8% | NCI-H226 lung 103% | NCI-H322M lung 110% | HOP-62 NSCLC 103% | NCI-H460 lung 105% | HOP-92 NSCLC 97% | NCI-H522 lung 93.8% | A549/ATCC NSCLC 91.6% | 786-0 renal 93.2% | COLO 205 colon 104% | DU-145 prostate 103% | K-562 leukemia 118% | MALME-3M melanoma 94% | MDA-MB-231 breast 107% | RXF 393 renal 98% | SF-268 CNS 102% | SF-295 CNS 96.2% | SF-539 CNS 98.9% | UACC-257 melanoma 97% | M14 melanoma 108%

Nc1cc(-c2ccc(Cl)cc2)nn1-c1nnc(/C=C/c2ccco2)c(=O)[nH]1
inactive: NCI-H23 lung 58.8% | NCI-H226 lung 47.4% | NCI-H322M lung 24.4% | HOP-62 NSCLC 71.3% | NCI-H460 lung 20.4% | HOP-92 NSCLC 60.3% | NCI-H522 lung 74.9% | A549/ATCC NSCLC 37.3% | 786-0 renal 46.9% | COLO 205 colon 72.6% | DU-145 prostate 63.3% | K-562 leukemia 41.7% | MALME-3M melanoma 72.5% | MDA-MB-231 breast 74.2% | RXF 393 renal 67.8% | SF-268 CNS 52.5% | SF-539 CNS 55.4% | UACC-257 melanoma 69.6% | M14 melanoma 57.4%
active: SF-295 CNS 9.9%

CN(C)/C(N)=N/N=C(\c1ccccc1)c1ccccn1
inactive: NCI-H23 lung 95.7% | NCI-H226 lung 97.3% | NCI-H322M lung 83.1% | HOP-62 NSCLC 110% | NCI-H460 lung 101% | HOP-92 NSCLC 87.2% | NCI-H522 lung 95.5% | A549/ATCC NSCLC 107% | 786-0 renal 99.9% | COLO 205 colon 106% | DU-145 prostate 97.7% | K-562 leukemia 96.7% | MALME-3M melanoma 93.3% | MDA-MB-231 breast 88.1% | RXF 393 renal 98.5% | SF-268 CNS 92.6% | SF-295 CNS 106% | SF-539 CNS 103% | UACC-257 melanoma 112% | M14 melanoma 93%

O=CCCCOCc1ccccc1
inactive: NCI-H23 lung 96.4% | NCI-H226 lung 96.5% | NCI-H322M lung 110% | HOP-62 NSCLC 93.2% | NCI-H460 lung 107% | HOP-92 NSCLC 90.6% | NCI-H522 lung 88.5% | A549/ATCC NSCLC 95.3% | 786-0 renal 98.4% | COLO 205 colon 109% | DU-145 prostate 102% | K-562 leukemia 104% | MALME-3M melanoma 95.8% | MDA-MB-231 breast 101% | RXF 393 renal 113% | SF-268 CNS 103% | SF-295 CNS 95.1% | SF-539 CNS 101% | UACC-257 melanoma 103% | M14 melanoma 96.4%

Cc1ccc(NC(=O)c2cc3ccccc3cc2O)c(C)c1
inactive: NCI-H23 lung 71.9% | NCI-H226 lung 86.6% | NCI-H322M lung 94.4% | HOP-62 NSCLC 89.3% | NCI-H460 lung 79.9% | HOP-92 NSCLC 36.4% | A549/ATCC NSCLC 106% | 786-0 renal 84.7% | COLO 205 colon 78.5% | DU-145 prostate 96.3% | K-562 leukemia 63.6% | MALME-3M melanoma 69.8% | MDA-MB-231 breast 97.8% | RXF 393 renal 113% | SF-268 CNS 102% | SF-295 CNS 94.1% | SF-539 CNS 78.7% | UACC-257 melanoma 86.3% | M14 melanoma 86.9%
active: NCI-H522 lung -1.58%

Cc1cccc(N=Nc2cccc(C)c2)c1
inactive: NCI-H23 lung 92.5% | NCI-H226 lung 100% | NCI-H322M lung 98.5% | HOP-62 NSCLC 104% | NCI-H460 lung 102% | HOP-92 NSCLC 85.9% | NCI-H522 lung 97.4% | A549/ATCC NSCLC 104% | 786-0 renal 116% | COLO 205 colon 111% | DU-145 prostate 112% | K-562 leukemia 138% | MALME-3M melanoma 100% | MDA-MB-231 breast 86.4% | RXF 393 renal 115% | SF-268 CNS 110% | SF-295 CNS 97.9% | SF-539 CNS 110% | UACC-257 melanoma 113% | M14 melanoma 108%

CC1(C)N=C(N)N=C(N)N1c1cc(Cl)ccc1Cl
inactive: NCI-H23 lung 74.4% | NCI-H226 lung 94.3% | NCI-H322M lung 119% | HOP-62 NSCLC 92.8% | NCI-H460 lung 32.3% | HOP-92 NSCLC 94% | NCI-H522 lung 52.7% | A549/ATCC NSCLC 86.7% | 786-0 renal 110% | COLO 205 colon 87.5% | K-562 leukemia 71.2% | MALME-3M melanoma 125% | MDA-MB-231 breast 92.6% | RXF 393 renal 78.7% | SF-268 CNS 75.1% | SF-295 CNS 51.5% | SF-539 CNS 85.8% | UACC-257 melanoma 94.7% | M14 melanoma 94%
active: DU-145 prostate 6.66%

N#CC1=C(N)Oc2c(sc3c(F)cccc23)C1c1ccc([N+](=O)[O-])cc1 (stereo not given)
active: NCI-H23 lung -4.82% | NCI-H226 lung 3.23% | NCI-H322M lung -24.2% | HOP-62 NSCLC -33.4% | NCI-H460 lung -26.8% | HOP-92 NSCLC -47.5% | NCI-H522 lung -26.3% | A549/ATCC NSCLC 4.46% | 786-0 renal -18.6% | COLO 205 colon -41.7% | DU-145 prostate 3.51% | K-562 leukemia 1.99% | MALME-3M melanoma -24.3% | MDA-MB-231 breast -66.2% | RXF 393 renal -57.3% | SF-268 CNS -23.1% | SF-295 CNS -70.3% | SF-539 CNS -79.2% | UACC-257 melanoma -17.2% | M14 melanoma -50.9%

CCN1C(=O)N(c2ccccc2)C2NC(=S)N(/N=C/C=C/c3ccccc3OC)C21 (stereo not given)
inactive: NCI-H23 lung 39.6% | NCI-H226 lung 49.9% | NCI-H322M lung 41.8% | HOP-62 NSCLC 35.1% | HOP-92 NSCLC 43.4% | A549/ATCC NSCLC 24.1% | 786-0 renal 26% | MALME-3M melanoma 40.9% | MDA-MB-231 breast 16.7% | RXF 393 renal 62.2% | SF-268 CNS 47.3% | SF-295 CNS 14.2% | UACC-257 melanoma 22% | M14 melanoma 11.2%
active: NCI-H460 lung 3.66% | NCI-H522 lung 9.88% | COLO 205 colon 6.54% | DU-145 prostate 5.45% | K-562 leukemia 9.41% | SF-539 CNS -13.3%

COc1ccc(C(=O)C/C(=C\c2ccc(O)c(OC)c2)C(=O)NN)cc1
inactive: NCI-H23 lung 68.9% | NCI-H226 lung 91.7% | NCI-H322M lung 82% | HOP-62 NSCLC 67.4% | NCI-H460 lung 43.6% | HOP-92 NSCLC 69.5% | NCI-H522 lung 52.1% | A549/ATCC NSCLC 80% | 786-0 renal 112% | COLO 205 colon 106% | DU-145 prostate 101% | K-562 leukemia 47.2% | MALME-3M melanoma 93.4% | MDA-MB-231 breast 65.4% | RXF 393 renal 107% | SF-268 CNS 92.4% | SF-295 CNS 102% | SF-539 CNS 80.8% | UACC-257 melanoma 81.5% | M14 melanoma 91.5%

C=C1CC[C@@H]2C(C)(C)[C@H](O)CC[C@@]2(C)[C@@H]1COc1ccc2ccc(=O)oc2c1
inactive: NCI-H23 lung 40.7% | NCI-H226 lung 28.5% | NCI-H322M lung 92.4% | HOP-62 NSCLC 45.9% | NCI-H460 lung 90.5% | HOP-92 NSCLC 72.4% | NCI-H522 lung 32.8% | A549/ATCC NSCLC 51.5% | 786-0 renal 93% | COLO 205 colon 68.7% | DU-145 prostate 56.9% | K-562 leukemia 41.9% | MALME-3M melanoma 74.3% | MDA-MB-231 breast 84% | RXF 393 renal 101% | SF-268 CNS 68.3% | SF-295 CNS 48% | SF-539 CNS 88.4% | UACC-257 melanoma 69.4% | M14 melanoma 53.3%

COc1ccc(Cl)cc1Nc1nc(C(F)(F)F)ccc1C(=O)N/N=C/c1ccc([N+](=O)[O-])cc1
active: NCI-H322M lung -1.09% | NCI-H460 lung 0.872% | HOP-92 NSCLC -47.7% | NCI-H522 lung -8.55% | A549/ATCC NSCLC 6.02% | 786-0 renal 8.42% | COLO 205 colon 9.91% | K-562 leukemia 2.07% | MDA-MB-231 breast -14.9% | SF-295 CNS -52% | UACC-257 melanoma -3.41%
inactive: NCI-H23 lung 18% | NCI-H226 lung 13.6% | HOP-62 NSCLC 11.4% | DU-145 prostate 12.8% | MALME-3M melanoma 11.5% | RXF 393 renal 13% | SF-268 CNS 15.3% | SF-539 CNS 10.8% | M14 melanoma 36.2%

O=C1c2cccnc2C(=O)c2c1c(C(=O)OCCc1ccccn1)c1ccccn21
active: NCI-H23 lung -55.8% | NCI-H226 lung -50.1% | NCI-H322M lung -53.3% | HOP-62 NSCLC -79% | NCI-H460 lung -71% | NCI-H522 lung -50.4% | A549/ATCC NSCLC -65.9% | 786-0 renal -63.2% | COLO 205 colon -62.3% | DU-145 prostate -87.9% | K-562 leukemia -2.55% | MALME-3M melanoma -57.5% | MDA-MB-231 breast 5.98% | RXF 393 renal -46.6% | SF-268 CNS -1.63% | SF-295 CNS -50.9% | SF-539 CNS -57.2% | UACC-257 melanoma -53.2% | M14 melanoma -70.5%
inactive: HOP-92 NSCLC 15.1%

NC(=O)c1ccccc1OCC(=O)Nc1ccc(Cl)c(Cl)c1
inactive: NCI-H23 lung 104% | NCI-H226 lung 96.3% | NCI-H322M lung 96.8% | HOP-62 NSCLC 96.8% | NCI-H460 lung 100% | HOP-92 NSCLC 88.7% | NCI-H522 lung 83.1% | A549/ATCC NSCLC 114% | 786-0 renal 109% | COLO 205 colon 105% | DU-145 prostate 114% | K-562 leukemia 91% | MALME-3M melanoma 100% | MDA-MB-231 breast 96.1% | RXF 393 renal 104% | SF-268 CNS 107% | SF-295 CNS 98.9% | SF-539 CNS 85.1% | UACC-257 melanoma 112% | M14 melanoma 111%
